Compound activity from PubChem BioAssay.
An excerpt weighted towards active compounds, which were near 3% of everything screened.
Sm TGR inh = S. mansoni TGR enzyme inhibition; Q962Y6; purified TGR, DTNB reduction, TNB absorbance 405 nm; Potency, µM (top dose mostly 114 µM), most hits filed as inhibitors; 3% of 360,000 active; AID 485364; active = well fitted inhibition curve with a large enough effect; inconclusive = small, poorly fitted or top-dose-only effect; inactive = no such curve, though single readings can be large or run the other way; note: nearly all actives have a fitted effect of over 60% in size
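Kinetic colorimetric format: TGR-catalysed, NADPH-driven DTNB reduction monitored via TNB absorbance. Enzyme dispensed at 20 nM; compound exposure 15 min at room temperature before reaction start.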
SARS PLP yeast = inhibitors of SARS-CoV papain-like protease in yeast. AID 485353. Potency, µM (series often up to 32.9 µM), usual class: activators. S. cerevisiae expressing SARS-CoV PLpro, growth rescue. 0.19% of 330,000 active; calls by dose curve; note: nearly all actives have a fitted effect of over 55% in size
Numbers stand for hits; ! = repeats disagree.

What do the screens show for `COc1cc(OC)c(NC(=O)CCCn2nc(C)c3sc4ccccc4c3c2=O)cc1Cl`?
Sm TGR inh: inactive

Results for CCNc1nc(NC(C)C)nc(N(C#N)C(C)C(=O)N(C)C)n1 (centres undefined) ?
Sm TGR inh: inactive; SARS PLP yeast: inactive

Results for CC(C)C(OC(=O)c1cccs1)C(=O)NCc1ccco1 (centres undefined) ?
Sm TGR inh: 35µM; SARS PLP yeast: inactive

How did CCOC(=O)C(C#N)C(Cc1ccccc1)c1ccco1 (centres undefined) do in these assays?
Sm TGR inh: 45µM; SARS PLP yeast: inactive

What do the screens show for `O=C(CCCCn1c(=O)c2ccccc2n(CC(=O)Nc2ccc(F)cc2F)c1=O)NCc1ccccc1Cl`?
Sm TGR inh: inactive

What do the screens show for `COc1cccc(-c2nc(CS(=O)CC(=O)NCCCOC(C)C)c(C)o2)c1` (centres undefined)?
Sm TGR inh: 25µM; SARS PLP yeast: inactive

Results for COC(=O)CC1C(=O)NC2CCCCC2N1C(=O)CCl (centres undefined) ?
Sm TGR inh: 6.31µM; SARS PLP yeast: inactive

Results for CCOCCc1nn2c(=O)cc(COC(=O)c3ccc(NC(=O)c4cccs4)cc3)nc2s1 ?
Sm TGR inh: inactive

What do the screens show for `CCS(=O)(=O)n1nc(-c2ccco2)nc1NCc1ccc(C(C)C)cc1`?
Sm TGR inh: inactive

What do the screens show for `COc1ccccc1N1CCN(CCCNC(=O)c2cnn(-c3ccccc3)c2C2CCN(C(=O)OC(C)(C)C)CC2)CC1`?
Sm TGR inh: inactive

How did COC(=O)c1sc2nc(-c3ccco3)ccc2c1N do in these assays?
Sm TGR inh: 2.8µM; SARS PLP yeast: inactive

What do the screens show for `CC1(C)CC(=O)C2=C(C1)N(Cc1ccco1)C(=O)C2(NC(=O)C1CCCCC1)C(F)(F)F` (centres undefined)?
Sm TGR inh: 32µM; SARS PLP yeast: inactive

How did COc1ccc(CCNC(=O)C2CCC(CNS(=O)(=O)c3ccc(C)cc3)CC2)cc1OC (centres undefined) do in these assays?
Sm TGR inh: inactive

Results for CC(=O)C1(C)OC(N)=C(C#N)C(c2ccccc2)C1(C#N)C#N (centres undefined) ?
Sm TGR inh: 11µM; SARS PLP yeast: inactive

How did Cc1ccc(C2=Nc3ccccc3N=C(C(Cl)Cl)C2)cc1 do in these assays?
Sm TGR inh: 35µM; SARS PLP yeast: inactive

Results for CCCCn1cc(S(=O)(=O)c2cc(C)ccc2C)c(=O)c2cc(F)c(N3CCC(C)CC3)cc21 ?
Sm TGR inh: inactive

What do the screens show for `CCNC(=O)N1C(CC(=O)OCC)C(=O)NC2CCCCC21` (centres undefined)?
Sm TGR inh: inactive; SARS PLP yeast: inactive

What do the screens show for `COc1ccc(CN2CCN(c3ccccc3F)CC2)cc1O`?
Sm TGR inh: inactive; SARS PLP yeast: inactive

What do the screens show for `O=C(CCS(=O)(=O)c1ccccc1)N(CCCN1CCOCC1)c1nc2ccccc2s1`?
Sm TGR inh: 2.5µM; SARS PLP yeast: inactive

How did CCc1nc2sc3c(=O)[nH]cnc3c2c2c1CSC(C)(C)C2 do in these assays?
Sm TGR inh: 35µM; SARS PLP yeast: inactive

What do the screens show for `CCN1CCN(C(=O)c2cc(-c3ccco3)nc3ccccc23)CC1`?
Sm TGR inh: 28µM; SARS PLP yeast: inactive

Results for N#Cc1ccc(CN2CCN(C(=O)c3cc(Cl)c4c(c3)OCCO4)CC2)cc1 ?
Sm TGR inh: inactive; SARS PLP yeast: inactive

Results for COc1ccc(CCN2C(=O)CC(N3CCN(c4ccccn4)CC3)C2=O)cc1OC (centres undefined) ?
Sm TGR inh: inactive; SARS PLP yeast: inactive

How did CC1(C)CC(=O)c2cc(C(=O)NC3CCSC3=O)c(=O)n(-c3ccccc3)c2C1 (centres undefined) do in these assays?
Sm TGR inh: inactive; SARS PLP yeast: inactive

How did O=c1/c(=C/c2ccco2)sc2n1CN(c1ccccc1)CN=2 do in these assays?
Sm TGR inh: inactive; SARS PLP yeast: inactive

What do the screens show for `Cc1ccc(-n2ncc(C(=O)NCc3ccco3)c2C2CCN(C(=O)OC(C)(C)C)CC2)c(C)c1`?
Sm TGR inh: inactive

Results for CC(C)(C)OC(=O)N1CCC(c2c(C(=O)NCCN3CCC(Cc4ccccc4)CC3)cnn2-c2cccc(Cl)c2)CC1 ?
Sm TGR inh: inactive

How did Cc1cccc(CSc2ncc(Cl)c(C(=O)Nc3nc4ccc(F)cc4s3)n2)c1 do in these assays?
Sm TGR inh: inactive

Results for COC(=O)c1cc2c(cc1NC(=O)c1c(C)nn(-c3ccc(C)cc3)c1-n1cccc1)OCO2 ?
Sm TGR inh: inactive

What do the screens show for `Cc1cc2cc(CCNC(=O)c3ccc(Br)o3)c(=O)[nH]c2cc1C`?
Sm TGR inh: 35µM; SARS PLP yeast: inactive

How did O=S(=O)(c1ccccc1)c1nc(-c2ccc(F)cc2)oc1N1CCCCCC1 do in these assays?
Sm TGR inh: inactive

Results for CCc1ccccc1N(C)C(=O)c1cn(-c2cccc(OC)c2)c(=O)c2ccccc12 ?
Sm TGR inh: inactive

How did CCN1CCN(CCC(=O)Nc2ccccc2OC)CC1 do in these assays?
Sm TGR inh: inactive; SARS PLP yeast: inactive

Results for CC1CN(c2oc(-c3ccco3)nc2S(=O)(=O)c2ccccc2)CC(C)O1 (centres undefined) ?
Sm TGR inh: inconclusive; SARS PLP yeast: inactive

What do the screens show for `COc1cc(C(c2c(O)nc(SC)[nH]c2=O)c2c(O)nc(SC)[nH]c2=O)cc(OC)c1OC`?
Sm TGR inh: 1.8µM; SARS PLP yeast: inactive

What do the screens show for `COc1cccc(CN2CCCN(S(=O)(=O)c3ccc(Br)cc3)CC2)c1`?
Sm TGR inh: 40µM; SARS PLP yeast: inactive

Results for Cc1ccc(Cl)cc1-n1ncc2c(Nc3cccc(C)c3C)ncnc21 ?
Sm TGR inh: inactive

Results for Cc1cccc(NC(=O)CN2C(=O)N/C(=C/c3ccc(C)o3)C2=O)c1 ?
Sm TGR inh: 50µM; SARS PLP yeast: inactive

How did Cc1cc(NC(=S)Nc2ccc(C)c(Cl)c2)n[nH]1 do in these assays?
Sm TGR inh: 7.1µM; SARS PLP yeast: inactive

Results for Cc1c(NC(=O)/C=C/c2cn(-c3ccccc3)nc2-c2ccc(F)cc2)c(=O)n(-c2ccccc2)n1C ?
Sm TGR inh: 3.2µM; SARS PLP yeast: inactive

Results for COc1ccccc1CNC(=O)CCCCn1c(=O)c2ccccc2n(Cc2ccccc2F)c1=O ?
Sm TGR inh: inactive

How did Cc1ccc(-c2nc(C)sc2CC(=O)Nc2nnc(C)s2)cc1 do in these assays?
Sm TGR inh: inactive; SARS PLP yeast: inactive

Results for Cc1cccc(Cn2cc(S(=O)(=O)c3ccccc3)c(=O)c3cc(F)c(N4CCOCC4)cc32)c1 ?
Sm TGR inh: inactive

Results for O=C1[C@@H]2CSC(c3ccc(Cl)cc3)N2C(=O)N1c1ccccc1 (some centres undefined) ?
Sm TGR inh: inactive

What do the screens show for `CCOc1ccccc1NC(=O)N1CCc2cc(S(=O)(=O)N3CCC(C)CC3)ccc21`?
Sm TGR inh: inactive

How did Cc1cc2cc(CNC(=O)c3ccc(Br)o3)ccc2[nH]1 do in these assays?
Sm TGR inh: 40µM; SARS PLP yeast: inactive

What do the screens show for `CCN(CCCNC(=O)c1cc2c(Cl)nc3ccccc3c2s1)Cc1ccccc1`?
Sm TGR inh: 89µM
